This passage reports z-score and composite z-score results from PubChem BioAssay.

Assay [1] in a line: resazurin metabolic signal in HepG2 cells – cell-based, resazurin fluorescence, 24 h, PK04 Diversity Set, profiling panel (AID 1172). Note: test concentration not given here. The settings on record: HepG2 viability, higher = more signal. On the technique in general: Resazurin is reduced to fluorescent resorufin, in cell work by metabolically active cells.
Assay [2] can be described thus: budding yeast growth changes without added modifier – OD600, strain BY4716, 24 h, basal condition, primary screen (AID 1173). To be noted: S. cerevisiae BY4716 growth, OD600, 24 h; higher = more signal, called active from +8 up or from −8 down.
The nature of assay [3]: viability profiling in MM1S myeloma cells – cell-based, resazurin fluorescence, basal, 24 h, PK04 Diversity Set, profiling panel (AID 1174).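 Note: MM1S multiple myeloma cell line; test concentration not given here.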 To be noted: higher = more signal, called active from +8 up or from −8 down.
Assay [4] concerns the target Dihydroorotate dehydrogenase (quinone), mitochondrial (Plasmodium falciparum (isolate 3D7)) (UniProt Q08210). The assay is described as follows: inhibition of P. falciparum DHODH – biochemical, C-terminal His tag, absorbance 600 nm, primary screen (AID 1175).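 Note: recombinant parasite enzyme with a five histidine tag at its C terminus; test concentration not given here.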 To be noted: PfDHODH enzyme, DCIP absorbance 600 nm; higher = more signal, called active from +8 up or from −8 down.

Assay [5] can be described thus: inhibition of PAO1 biofilm formation – strain PAO1, LB-PBS medium, absorbance 600 nm, primary screen (AID 1176). Note: test concentration not given here. To be noted: P. aeruginosa PAO1 growth/biofilm, A600, 12 h; higher = more signal.
The nature of assay [6]: growth modulation of vineyard yeast isolate – strain RM11-1a, OD600, basal, 24 h, primary screen (AID 1177).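 Note: cultures grown under basal conditions with no added stressor; test concentration not given here.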 The settings on record: S. cerevisiae RM11-1a growth, OD600, 24 h; higher = more signal, called active from +8 up or from −8 down.
A short description of assay [7]: growth of efflux-deficient E. coli DRC39 – strain DRC39, OD650, 24 h, E. coli filamentation inducers, primary screen (AID 1178).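 Note: growth measured as culture turbidity by optical density at 650 nm; test concentration not given here.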 To be noted: E. coli DRC39 acrAB, higher = more signal, called active from +8 up or from −8 down.
Assay [8] in a line: growth of efflux-deficient E. coli DRC39 – strain DRC39, OD650, 48 h, E. coli filamentation inducers, primary screen (AID 1179).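 Note: screen aims at cell division blockers that make cells filament.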 The settings on record: E. coli DRC39 delta-acrAB growth, higher = more signal, called active from +8 up or from −8 down.
The nature of assay [9]: viability profiling in RPMI8226 myeloma cells – cell-based, resazurin fluorescence, basal, 24 h, PK04 Diversity Set, profiling panel (AID 1180).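 Note: RPMI8826 multiple myeloma cell line at 5000 cells per well; test concentration not given here.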 The settings on record: higher = more signal.
For assay [10], the target named is E3 ubiquitin-protein ligase XIAP (Homo sapiens) (UniProt P98170). As to the kind of experiment: small molecules binding XIAP protein – biophysical, small-molecule microarray, fluorescence 635 nm, primary screen (AID 1181).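 Note: score merges 667 nm emission and signal to noise over triplicate slides.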 To be noted: higher = more signal.

Molecules are shown by their SMILES. Calls of active or inactive are those of the source. Unless noted, the rule behind the calls is not given here.

Dihydroorotate dehydrogenase (quinone), mitochondrial (Plasmodium falciparum (isolate 3D7)), sequence (Q08210 whole entry, looked up): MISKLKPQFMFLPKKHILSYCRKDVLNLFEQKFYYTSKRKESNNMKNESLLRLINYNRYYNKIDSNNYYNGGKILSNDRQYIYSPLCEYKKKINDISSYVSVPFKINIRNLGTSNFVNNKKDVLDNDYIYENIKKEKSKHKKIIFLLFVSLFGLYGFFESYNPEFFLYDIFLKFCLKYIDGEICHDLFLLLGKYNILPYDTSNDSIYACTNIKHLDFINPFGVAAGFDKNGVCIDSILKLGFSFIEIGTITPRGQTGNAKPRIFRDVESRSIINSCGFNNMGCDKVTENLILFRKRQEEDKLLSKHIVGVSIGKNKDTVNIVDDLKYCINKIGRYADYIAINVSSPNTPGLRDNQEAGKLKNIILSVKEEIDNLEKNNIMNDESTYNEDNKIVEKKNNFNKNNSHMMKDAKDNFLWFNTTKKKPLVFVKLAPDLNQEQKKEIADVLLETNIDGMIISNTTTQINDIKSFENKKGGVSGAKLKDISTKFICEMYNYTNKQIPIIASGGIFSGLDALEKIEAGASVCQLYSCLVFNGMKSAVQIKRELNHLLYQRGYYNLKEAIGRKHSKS
E3 ubiquitin-protein ligase XIAP (Homo sapiens), sequence (P98170 whole entry, looked up): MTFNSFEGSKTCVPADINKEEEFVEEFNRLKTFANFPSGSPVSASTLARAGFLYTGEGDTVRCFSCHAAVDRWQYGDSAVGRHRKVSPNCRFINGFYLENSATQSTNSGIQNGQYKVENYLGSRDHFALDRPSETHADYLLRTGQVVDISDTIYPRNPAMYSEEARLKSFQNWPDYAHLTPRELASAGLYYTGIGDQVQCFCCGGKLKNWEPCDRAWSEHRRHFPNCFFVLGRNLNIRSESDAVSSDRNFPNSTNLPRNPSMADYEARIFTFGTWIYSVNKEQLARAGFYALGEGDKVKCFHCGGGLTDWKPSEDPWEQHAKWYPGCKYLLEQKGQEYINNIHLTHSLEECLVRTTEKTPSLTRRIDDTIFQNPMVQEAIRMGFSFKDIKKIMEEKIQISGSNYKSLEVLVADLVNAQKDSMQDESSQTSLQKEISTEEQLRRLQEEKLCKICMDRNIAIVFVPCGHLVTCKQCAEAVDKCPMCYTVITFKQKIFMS

As to `COc1ccc(CCN2C(=O)[C@@]3(c4ccc([N+](=O)[O-])cc4)CC(=O)N(CC45CC6CC(CC(C6)C4)C5)[C@@H]3c3ccc(CO)cc32)cc1`, the z-score is 0.214 in assay [1]; -0.12 (inactive) in [2]; 0.954 (inactive) in assay [3]; 0.298 (inactive) in assay [5]; -0.16 (inactive) in assay [6]; 0.307 (inactive) in [7]. Moreover, the z-score in assay [8] was 0.241 (inactive); in [9], 0.325. The composite z-score was -25.3 (active) in assay [4] and 0.0325 in assay [10].
For the compound `CC(C)(C)OC(=O)CC[C@]1(C(=O)N2CCCCC2)N=C(c2ccc(OCCCO)cc2)O[C@H]1c1ccccc1`, the z-score in assay [1] was -0.302; in assay [2], -1.05 (inactive); in assay [3] it was -1.37 (inactive); in assay [5], 0.0937 (inactive); in assay [6], -0.374 (inactive); in [7] it was 0.627 (inactive). In addition, the z-score is 0.837 (inactive) in assay [8] and -0.128 in [9]. Besides, the composite z-score in [4] was -0.892 (inactive); in [10], 0.354.
In the case of `C=C(C)[C@@H]1CC=C(C(O)C2C=CC3C(=O)NC(=O)C3N2Nc2ccccn2)CC1` (stereo not given in full), the z-score in [1] was -1.3; in assay [2], -0.252 (inactive); in assay [3], -1.48 (inactive); in assay [5] it was 1.99 (inactive); in assay [6], -0.0819 (inactive); in assay [7], -0.575 (inactive). The z-score in assay [8] is -0.339 (inactive); in assay [9] it was -2.2. The composite z-score in [4] was 0.291 (inactive); in assay [10] it was 0.287.
Consider `COCCOC(=O)N1C(=O)[C@@]2(c3cc(C#CC4=CCCCC4)ccc31)[C@H](c1ccc(O)cc1)N1[C@H](c3ccccc3)[C@H](c3ccccc3)OC(=O)[C@H]1[C@@H]2C(=O)N1CCCCCCC1`, for which the z-score was 0.32 in assay [1]; -0.615 (inactive) in assay [2]; 1.17 (inactive) in assay [3]; 1.35 (inactive) in assay [5]; 0.19 (inactive) in assay [6]; 0.15 (inactive) in [7]. Besides, the results for the z-score in [8] and in assay [9] were 1.29 (inactive) and 0.768, respectively. Further, the figures for the composite z-score in assay [4] and in [10] were 0.104 (inactive) and -0.445, respectively.
Take `C=CC[C@@]1(C(=O)NCC(O)CO)N=C(c2ccc(OCCCO)cc2)O[C@@H]1c1ccccc1CN=[N+]=[N-]` (stereo not given in full): the z-score in [1] is -0.192; in [2] it was -1.14 (inactive); in assay [3] it was -0.754 (inactive); in assay [5], 0.385 (inactive); in assay [6] it was -0.0334 (inactive); in assay [7], 0.613 (inactive). In addition, the results for the z-score in assay [8] and in assay [9] were 1.52 (inactive) and 0.516, respectively. The composite z-score was 0.592 (inactive) in assay [4] and 0.254 in assay [10].
For the compound `COc1ccc(C(=O)Nc2ccc(CN3C(=O)[C@]4(O[C@H](CCn5cc(CCO)nn5)[C@@H]([Si](C)(C)c5ccc(OC)cc5)[C@@H]4C)c4ccccc43)cc2)cc1`, the z-score was -2.97 in [1]; -5.51 (inactive) in assay [2]; -6.19 (inactive) in assay [3]; 0.307 (inactive) in [5]; 2.44 (inactive) in assay [6]; 1.09 (inactive) in [7]. Further, the z-score is 0.72 (inactive) in assay [8] and -3.23 in assay [9]. Moreover, the composite z-score is 0.597 (inactive) in assay [4] and -0.0129 in [10].
Regarding `COCCOC(=O)N1C(=O)[C@@]2(c3cc(C#CCC(C(=O)OC)C(=O)OC)ccc31)[C@H](c1ccccc1OCCO)N1[C@H](c3ccccc3)[C@H](c3ccccc3)OC(=O)[C@H]1[C@@H]2C(=O)N1CCCCCCC1`, the z-score in assay [1] is 1.16; in assay [2] it was 1.29 (inactive); in assay [3], 0.883 (inactive); in assay [5], 1.48 (inactive); in assay [6] it was 2.14 (inactive); in assay [7], 0.189 (inactive). Further, the z-score in assay [8] was 0.364 (inactive); in assay [9] it was 1.58. For the same compound, the results for the composite z-score in assay [4] and in assay [10] were 0.243 (inactive) and 0.361, respectively.
`COc1ccc(-c2cc3c(c(-c4ccccc4)n2)[Si](C(C)C)(C(C)C)O[C@H]3c2ccccc2)cn1`: the z-score is 0.158 in [1]; 0.509 (inactive) in assay [2]; 0.117 (inactive) in [3]; 0.35 (inactive) in assay [5]; -0.824 (inactive) in assay [6]; 0.0539 (inactive) in assay [7]. In addition, the figures for the z-score in assay [8] and in assay [9] were -0.508 (inactive) and 0.184, respectively. For the same compound, the composite z-score in assay [4] was -0.349 (inactive); in assay [10], 0.113.
As to `COC(=O)Cn1c(C(=O)N2CCCC2)cc2c1C[C@H]1CN(C(=O)c3ccccc3)[C@@](Cc3ccc(OC)cc3)(C(=O)OC)[C@@H]21`, the z-score in assay [1] was 0.101; in assay [2], 1.5 (inactive); in [3], -2.14 (inactive); in assay [5], 0.259 (inactive); in assay [6], 0.569 (inactive); in assay [7] it was -0.506 (inactive). For the same compound, the z-score was -0.031 (inactive) in [8] and -2.1 in [9]. Also, the composite z-score in [4] is -0.632 (inactive); in assay [10], 0.311.
As for `COc1cc(Cc2cc3c(c(CCc4ccccc4)n2)[Si](C(C)C)(C(C)C)OC3)cc(OC)c1OC`, the z-score is 1.47 in assay [1]; -0.0438 (inactive) in [2]; 0.273 (inactive) in assay [3]; 0.726 (inactive) in [5]; 0.404 (inactive) in assay [6]; -0.171 (inactive) in assay [7]. Further, the z-score was 0.365 (inactive) in assay [8] and 0.815 in [9]. Moreover, the composite z-score in assay [4] was -0.606 (inactive); in assay [10], 0.107.
Consider `C=CCC(OC(C)=O)[C@@H]1[C@@H](N(Cc2ccc(-c3cccc(C(F)(F)F)c3)o2)C(=O)Cc2ccc(F)cc2)c2cc(OCCCO)ccc2N1C(=O)c1ccc(-c2ccccc2)cc1` (stereo not given in full), for which the z-score in [1] was -0.138; in [2], -0.0284 (inactive); in [3] it was 0.314 (inactive); in [5], 1.11 (inactive); in assay [6] it was -0.12 (inactive); in [7] it was -0.124 (inactive). Further, the z-score in [8] is -0.143 (inactive); in assay [9] it was 0.171. Also, the composite z-score in assay [4] is -0.262 (inactive); in assay [10], -0.184.
For the compound `C=CCN1C(=O)[C@@]2(Cc3ccccc3)N=C(c3ccc(OCCCO)cc3)O[C@H]2c2ccccc21`, the z-score was -0.406 in assay [1]; -2.11 (inactive) in assay [2]; -2.82 (inactive) in assay [3]; 1.39 (inactive) in assay [5]; 0.414 (inactive) in assay [6]; -0.304 (inactive) in assay [7]. The z-score is -0.239 (inactive) in [8] and -4.23 in assay [9]. Moreover, the results for the composite z-score in [4] and in [10] were 0.324 (inactive) and 0.212, respectively.
